Measurements published in PubChem BioAssay (EPA / NIEHS).
Results filed as inconclusive are left out. Activity calls are given as the source filed them. How the source made its calls, unless noted: active means hit-call score of the fitted dose curve at least 0.9, where 1 is the maximum; inconclusive means response in the unintended direction; inactive means score below 0.9.

Legend:
[1] = molecular target: human CYP19A1, CYP19A1 (gene 1588) (UniProt P11511); experiment: NVS_ADME_hCYP19A1: NovaScreen (NVS) CYP450-related Enzyme Activity (ADME) Assay for human CYP19A1 (AID 2283098)
Procedure, shortened: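 Cell-free enzyme assay with recombinant protein and a specific fluorogenic substrate, read by fluorescence intensity 0.5 h after dosing. Primary screen ran in duplicate at 10 uM; actives were retested in concentration series. Loss of signal versus acetonitrile baseline.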

[2] = CCTE_Mundy_HCI_hNP1_Casp3_7: CCTE's Caspase-Glo 3/7 Assay in human neuroprogenitor cells for Apoptosis, Mundy Lab (AID 2284240; active means hit-call score of the fitted dose curve at least 0.9, where 1 is the maximum; inactive means score below 0.9)
Procedure, shortened: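 Neuroepithelial-lineage stem cells from WA09 embryonic cells were treated with chemicals after 40–44 h of culture. Twenty-four hours later, caspase-3/7 activation was detected luminescently after a 30 min room-temperature reagent step, with DMSO as baseline.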

[3] = IUF_NPC2c_oligodendrocyte_migration_120hr: Leibniz Research Institute for Environmental Medicine (IUF) 120-hour Neural Progenitor Cell Migration Assay for Oligodendrocyte Migration (NPC2c) (AID 2284297; active means hit-call score of the fitted dose curve at least 0.9, where 1 is the maximum; inactive means score below 0.9)
Procedure, shortened: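 Read-out is the mean distance of O4-positive oligodendrocytes from the sphere core edge at 120 h, normalized to radial glia migration and fitted in the gain direction against DMSO. Spheres of primary human neural progenitors differentiated on laminin under continuous compound exposure.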

[4] = IUF_NPC2a_radial_glia_migration_120hr: Leibniz Research Institute for Environmental Medicine (IUF) 120-hour Neural Progenitor Cell Migration Assay for Radial Glia Migration (NPC2a) (AID 2284298; active means hit-call score of the fitted dose curve at least 0.9, where 1 is the maximum; inactive means score below 0.9)
Procedure, shortened: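 Readout: distance in um from sphere core edge to migration-area edge, derived from Hoechst nuclei density with a threshold-defined polynomial boundary. Spheres: hNPC, GW 16-19, 0.3 mm, on PDL/laminin; exposure 5 days; DMSO is baseline.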

[5] = IUF_NPC2a_radial_glia_migration_72hr: Leibniz Research Institute for Environmental Medicine (IUF) 72-hour Neural Progenitor Cell Migration Assay for Radial Glia Migration (NPC2a) (AID 2284299; active means hit-call score of the fitted dose curve at least 0.9, where 1 is the maximum; inactive means score below 0.9)
Procedure, shortened: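 Human fetal cortex (GW 16-19) neural progenitor spheres, 0.3 mm, plated on poly-D-lysine/laminin in N2 differentiation medium with compound from day 0. Radial glia migration distance (um, sphere core edge to migration edge) measured manually in four directions on 72 h brightfield images; well mean used.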

[6] = IUF_NPC2b_neuronal_migration_120hr: Leibniz Research Institute for Environmental Medicine (IUF) 120-hour Neural Progenitor Cell Migration Assay for Neuron Migration (NPC2b) (AID 2284300; active means hit-call score of the fitted dose curve at least 0.9, where 1 is the maximum; inactive means score below 0.9)
Procedure, shortened: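 Read-out is mean distance from sphere edge to each TUBB3-positive neuron at 120 h, expressed relative to radial glia migration distance and to DMSO baseline. Single 0.3 mm human NPC spheres differentiated on laminin under continuous compound exposure.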

[7] = IUF_NPC3_neuronal_differentiation_120hr: Leibniz Research Institute for Environmental Medicine (IUF) 120-hour Neuronal Differentiation Assay (NPC3) (AID 2284301; active means hit-call score of the fitted dose curve at least 0.9, where 1 is the maximum; inactive means score below 0.9)
Procedure, shortened: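 Primary human fetal neural progenitor spheres (GW 16-19, 0.3 mm) plated on poly-D-lysine/laminin in N2 medium, exposed from day 0 for 120 h with half-medium refresh at day 3. TUBB3+ cells as percent of Hoechst nuclei in migration area; DMSO baseline.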

[8] = IUF_NPC4_neurite_length_120hr: Leibniz Research Institute for Environmental Medicine (IUF) 120-hour Neuronal Morphology Assay for Neurite Length (NPC4) (AID 2284302; active means hit-call score of the fitted dose curve at least 0.9, where 1 is the maximum; inactive means score below 0.9)
Procedure, shortened: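 Human fetal cortex (GW 16-19) neural progenitor spheres, 0.3 mm, were plated on poly-D-lysine/laminin in N2 differentiation medium and exposed from day 0 for 120 h, half-feeding at day 3. Mean TUBB3+ neurite length (µm) came from skeletonized images, relative to DMSO.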

[9] = IUF_NPC4_neurite_area_120hr: Leibniz Research Institute for Environmental Medicine (IUF) 120-hour Neuronal Morphology Assay for Neurite Area (NPC4) (AID 2284305)
Procedure, shortened: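 Human fetal cortex-derived neural progenitor spheres (0.3 mm, GW 16-19) plated on poly-D-lysine/laminin in N2 differentiation medium and exposed from day 0 for 120 h across 7 concentrations plus solvent control. Neurite area is mean pixel area per TUBB3-positive neuron via skeletonization, analysed relative to DMSO.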

[10] = IUF_NPC2-5_cytotoxicity_72hr: Cytotoxicity Assessment at 72 hours in the Leibniz Research Institute for Environmental Medicine (IUF) Neural Progenitor Cell Migration and Differentiation Assay for Cytotoxicity (NPC2-5) (AID 2284306);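 further: LDH release into supernatant measured by resorufin fluorescence marking membrane damage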
Procedure, shortened: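 Human fetal (GW 16-19) neural progenitor spheres, 0.3 mm, plated on poly-D-lysine/laminin in N2 differentiation medium and exposed from day 0 to 7 concentrations plus solvent control (DMSO ≤0.1%). LDH-dependent resazurin-to-resorufin fluorescence in supernatant at 72 h.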

[11] = IUF_NPC2-5_cytotoxicity_120hr: Cytotoxicity Assessment at 120 hours in the Leibniz Research Institute for Environmental Medicine (IUF) Neural Progenitor Cell Migration and Differentiation Assay (NPC2-5) (AID 2284307);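 on AC50: LDH released into supernatant as membrane damage marker via resorufin fluorescence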
Procedure, shortened: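 Sphere plating starts differentiation and exposure together at day 0. Compound solution is half-replaced on day 3. At 120 h, medium supernatant is taken for an LDH membrane-integrity read based on resazurin reduction to resorufin fluorescence.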

[12] = IUF_NPC2-5_cell_number_120hr: Cell Number Assessment at 120 hours in the Leibniz Research Institute for Environmental Medicine (IUF) Neural Progenitor Cell Migration and Differentiation Assay (NPC2-5) (AID 2284308; active means hit-call score of the fitted dose curve at least 0.9, where 1 is the maximum; inactive means score below 0.9;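 further: count of Hoechst-stained nuclei in migration zone around plated human neural progenitor spheres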)
Procedure, shortened: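 hNPC spheres, one per well, PDL/laminin, N2 medium, 37C, 5% CO2. Dosing day 0 → half-medium change with fresh compound day 3 → fix 120 h. Readout: Hoechst+ nuclei count, migration area; 7 concentrations plus solvent control.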

[13] = IUF_NPC2-5_viability_120hr: Viability Assessment at 120 hours in the Leibniz Research Institute for Environmental Medicine (IUF) Neural Progenitor Cell Migration and Differentiation Assay (NPC2-5) (AID 2284312; active means hit-call score of the fitted dose curve at least 0.9, where 1 is the maximum; inactive means score below 0.9)
Procedure, shortened: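 Human fetal (GW 16-19) neural progenitor spheres of 0.3 mm were plated on poly-D-lysine/laminin in N2 differentiation medium and exposed from day 0 for 120 h, with half-medium refresh at day 3. Viability was read as alamar blue resazurin-to-resorufin fluorescence against DMSO.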

[14] = IUF_NPC1_cytotoxicity_72hr: Cytotoxicity Assessment at 72 hours in the Leibniz Research Institute for Environmental Medicine (IUF) Neural Progenitor Cell Proliferation Assay (NPC1) (AID 2284332);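 further: rising LDH signal means more cytotoxicity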
Procedure, shortened: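 Single human fetal cortex neural progenitor spheres (GW 16-19, 0.25-0.35 mm) in EGF/FGF proliferation medium were exposed to compound for 72 h at 37C without renewal. Medium LDH release was read as resorufin fluorescence and fitted as gain-of-signal.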

[15] = CCTE_Mundy_HCI_iCellGluta_NOG_NeuronCount: CCTE's Neurite Outgrowth Assay in iCellGluta cells for Neuron Count, Mundy Lab (AID 2284340);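 further: cells fixed about 48 h after compound addition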
Procedure, shortened: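 Neuron count read by automated high-content imaging of Hoechst 33342 and betaIII-tubulin/Alexa Fluor-488 labelling in human iPSC glutamatergic neurons. Activity fitted relative to DMSO.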

[16] = CCTE_Mundy_HCI_iCellGluta_NOG_NeuriteCount: CCTE's Neurite Outgrowth Assay in iCellGluta cells for Neurite Count, Mundy Lab (AID 2284342);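 further: chemical exposure about 48 hours starting 2 hours after plating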
[17] = molecular target: Estrogen receptor (Homo sapiens) + Estrogen receptor beta (Homo sapiens) (UniProt P03372+Q92731); experiment: OT_ER_ERaERb_1440: Odyssey Thera (OT) 24-hour HEK293T Protein-Complementation Assay for Estrogen Receptor-alpha/-beta Homodimer (AID 2283356);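 further: heteromer of ER alpha and ER beta binding domains; hits raise reporter fluorescence and both agonists and antagonists give an increase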
Procedure, shortened: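 Stable HEK293T PCA line, ERα LBD 310-547 + ERβ LBD 263-489 fused to reporter fragments; 24 h treatment; fluorescence read by laser scanning cytometry; positive fitting direction relative to DMSO.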

[18] = NVS_IC_rCaBTZCHL: NovaScreen (NVS) Ion Channel Assay for Calcium Channel, Type L, Benzothiazepine Site (CaBTZCHL) (AID 2283337)
Procedure, shortened: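 Radioligand binding to the benzothiazepine site of L-type Ca channels in rat cortical membranes (cell-free), 1.5 h after dosing; filter-based scintillation counting. Loss of signal relative to DMSO baseline; primary single-concentration screen at 25 uM, actives then run in concentration series.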

[19] = molecular target: human Ephrin type-A Receptor 1 (EphA1), EPHA1 (gene 2041) (UniProt P21709); experiment: NVS_ENZ_hEphA1: NovaScreen (NVS) Enzymatic Assay for human Ephrin type-A Receptor 1 (EphA1) (AID 2283158);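 further: activity is signal loss versus DMSO meaning EphA1 kinase inhibition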
Procedure, shortened: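 Chemicals first tested in duplicate at 25 uM against recombinant EphA1 with a fluorescent substrate; those passing threshold went to singleton dose-response topping at 50 uM. Activity read 1 h later as mobility-shift fluorescence, loss of signal relative to DMSO.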

[20] = molecular target: Nuclear receptor subfamily 1 group I member 2 (Homo sapiens) (UniProt O75469); experiment: NVS_NR_hPXR: NovaScreen (NVS) Nuclear Receptor Binding Assay for human Pregnane X Receptor (PXR) (AID 2283365);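 further: a drop in FRET signal versus DMSO baseline means the compound binds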
Procedure, shortened: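 Human PXR protein, cell-free; compound added, incubated 2 h, TR-FRET read. Signal decrease vs DMSO = binding. Screened 25 uM duplicate, actives re-run as dilution series.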

Chain of Estrogen receptor (Homo sapiens) + Estrogen receptor beta (Homo sapiens) (P03372 whole entry, looked up, the tested form may be a part): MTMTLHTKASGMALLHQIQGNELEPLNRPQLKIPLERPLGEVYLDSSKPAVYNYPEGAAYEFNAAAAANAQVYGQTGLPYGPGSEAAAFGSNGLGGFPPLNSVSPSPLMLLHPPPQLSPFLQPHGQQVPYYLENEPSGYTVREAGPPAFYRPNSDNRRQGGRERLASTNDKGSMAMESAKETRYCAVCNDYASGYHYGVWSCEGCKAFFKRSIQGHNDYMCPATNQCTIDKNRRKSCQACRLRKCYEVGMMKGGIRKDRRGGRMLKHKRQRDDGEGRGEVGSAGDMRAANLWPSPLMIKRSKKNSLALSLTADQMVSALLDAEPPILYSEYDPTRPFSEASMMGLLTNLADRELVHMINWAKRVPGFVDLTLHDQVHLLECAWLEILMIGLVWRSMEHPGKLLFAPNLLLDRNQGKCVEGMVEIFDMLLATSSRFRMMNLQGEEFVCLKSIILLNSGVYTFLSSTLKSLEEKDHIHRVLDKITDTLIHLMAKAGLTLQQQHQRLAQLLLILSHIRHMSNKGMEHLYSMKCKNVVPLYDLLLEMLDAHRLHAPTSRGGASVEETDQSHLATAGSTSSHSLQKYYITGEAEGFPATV
Chain of Estrogen receptor (Homo sapiens) + Estrogen receptor beta (Homo sapiens) (Q92731 whole entry, looked up, the tested form may be a part): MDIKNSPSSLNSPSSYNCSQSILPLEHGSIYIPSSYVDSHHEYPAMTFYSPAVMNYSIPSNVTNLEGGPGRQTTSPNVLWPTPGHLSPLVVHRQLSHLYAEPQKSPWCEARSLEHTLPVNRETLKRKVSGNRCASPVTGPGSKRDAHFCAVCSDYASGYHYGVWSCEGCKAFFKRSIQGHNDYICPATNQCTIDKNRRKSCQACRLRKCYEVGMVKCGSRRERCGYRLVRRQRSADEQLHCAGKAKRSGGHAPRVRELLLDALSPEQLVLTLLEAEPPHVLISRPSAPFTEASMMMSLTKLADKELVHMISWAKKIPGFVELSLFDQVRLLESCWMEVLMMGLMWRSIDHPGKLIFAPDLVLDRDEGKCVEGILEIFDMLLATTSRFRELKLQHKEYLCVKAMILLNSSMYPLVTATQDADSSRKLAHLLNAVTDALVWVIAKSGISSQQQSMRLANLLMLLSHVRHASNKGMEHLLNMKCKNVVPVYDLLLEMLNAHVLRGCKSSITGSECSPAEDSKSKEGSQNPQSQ
Chain of Nuclear receptor subfamily 1 group I member 2 (Homo sapiens) (O75469 whole entry, looked up): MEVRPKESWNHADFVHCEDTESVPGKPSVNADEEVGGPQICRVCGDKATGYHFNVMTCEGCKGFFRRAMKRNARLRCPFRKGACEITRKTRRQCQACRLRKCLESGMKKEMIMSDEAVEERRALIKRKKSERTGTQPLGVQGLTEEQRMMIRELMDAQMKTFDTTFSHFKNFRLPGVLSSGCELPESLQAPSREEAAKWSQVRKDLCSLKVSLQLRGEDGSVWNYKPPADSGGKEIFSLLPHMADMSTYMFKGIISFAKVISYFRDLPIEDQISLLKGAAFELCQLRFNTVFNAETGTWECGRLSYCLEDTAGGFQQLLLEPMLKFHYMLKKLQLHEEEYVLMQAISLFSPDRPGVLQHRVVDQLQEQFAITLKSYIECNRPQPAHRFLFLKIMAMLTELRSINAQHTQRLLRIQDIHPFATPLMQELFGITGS
Chain of human Ephrin type-A Receptor 1 (EphA1), EPHA1 (gene 2041) (P21709 whole entry, looked up): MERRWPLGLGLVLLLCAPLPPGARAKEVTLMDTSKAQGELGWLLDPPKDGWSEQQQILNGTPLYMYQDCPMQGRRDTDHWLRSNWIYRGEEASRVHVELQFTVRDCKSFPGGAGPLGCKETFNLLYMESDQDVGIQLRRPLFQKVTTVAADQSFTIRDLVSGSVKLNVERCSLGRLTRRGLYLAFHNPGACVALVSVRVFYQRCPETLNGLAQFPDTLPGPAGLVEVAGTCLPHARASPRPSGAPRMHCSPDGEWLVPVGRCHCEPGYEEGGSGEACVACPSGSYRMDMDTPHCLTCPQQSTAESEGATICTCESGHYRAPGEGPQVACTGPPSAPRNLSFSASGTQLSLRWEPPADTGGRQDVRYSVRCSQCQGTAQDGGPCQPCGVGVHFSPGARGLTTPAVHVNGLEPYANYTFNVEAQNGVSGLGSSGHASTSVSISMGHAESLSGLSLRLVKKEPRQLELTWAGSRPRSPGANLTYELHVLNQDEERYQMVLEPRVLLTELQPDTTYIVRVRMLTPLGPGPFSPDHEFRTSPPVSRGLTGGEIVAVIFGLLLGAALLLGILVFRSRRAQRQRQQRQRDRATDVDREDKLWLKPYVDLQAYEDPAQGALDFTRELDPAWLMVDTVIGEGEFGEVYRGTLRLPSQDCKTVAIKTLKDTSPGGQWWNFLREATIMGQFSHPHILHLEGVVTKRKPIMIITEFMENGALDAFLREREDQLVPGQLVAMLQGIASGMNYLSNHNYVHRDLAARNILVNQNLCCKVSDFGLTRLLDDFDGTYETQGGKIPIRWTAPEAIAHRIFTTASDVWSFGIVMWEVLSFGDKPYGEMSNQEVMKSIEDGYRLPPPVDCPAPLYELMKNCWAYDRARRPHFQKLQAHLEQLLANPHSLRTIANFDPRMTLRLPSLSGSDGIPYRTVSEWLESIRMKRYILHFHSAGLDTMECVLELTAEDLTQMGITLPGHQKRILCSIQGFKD
Chain of human CYP19A1, CYP19A1 (gene 1588) (P11511 whole entry, looked up): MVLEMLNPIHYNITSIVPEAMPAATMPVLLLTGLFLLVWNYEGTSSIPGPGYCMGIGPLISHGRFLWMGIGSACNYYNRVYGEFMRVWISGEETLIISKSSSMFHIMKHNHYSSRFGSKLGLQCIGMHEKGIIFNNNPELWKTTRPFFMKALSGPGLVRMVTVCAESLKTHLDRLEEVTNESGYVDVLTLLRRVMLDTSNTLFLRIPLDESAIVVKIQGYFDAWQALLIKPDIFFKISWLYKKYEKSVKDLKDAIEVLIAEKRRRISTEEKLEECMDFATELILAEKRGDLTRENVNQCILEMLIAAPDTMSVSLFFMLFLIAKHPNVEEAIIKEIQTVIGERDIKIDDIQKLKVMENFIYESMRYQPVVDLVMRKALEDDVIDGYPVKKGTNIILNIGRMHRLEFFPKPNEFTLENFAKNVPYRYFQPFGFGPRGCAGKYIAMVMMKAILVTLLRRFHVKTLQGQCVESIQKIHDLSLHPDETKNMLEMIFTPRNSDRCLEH

CC1=NN(c2cc(Cl)c(S(=O)(=O)O)cc2Cl)C(=O)C1N=Nc1ccc(S(=O)(=O)O)cc1 (centres undefined)
outcome [1]: inactive

CN(C)CCC(c1ccc(Cl)cc1)c1ccccn1 (centres undefined)
outcome [2]: inactive | outcome [3]: inactive | outcome [4]: inactive | outcome [5]: inactive | outcome [6]: inactive | outcome [7]: inactive | outcome [8]: inactive | outcome [9]: inactive | outcome [10]: inactive | outcome [11]: inactive | outcome [12]: inactive | outcome [13]: inactive | outcome [14]: inactive | outcome [15]: inactive | outcome [16]: inactive

CC1(C)S[C@@H]2[C@H](NC(=O)[C@H](N)c3ccccc3)C(=O)N2[C@H]1C(=O)O
outcome [2]: inactive | outcome [15]: inactive | outcome [16]: inactive

O=C(OCc1ccccc1)c1ccccc1
outcome [1]: inactive

C=C1CC[C@H]2C[C@@H]1C2(C)C
outcome [17]: inactive

CCCCCCC1CCC(=O)O1 (centres undefined)
outcome [17]: inactive

Oc1cccc2ccccc12
outcome [3]: inactive | outcome [4]: inactive | outcome [5]: inactive | outcome [6]: inactive | outcome [7]: inactive | outcome [8]: inactive | outcome [9]: inactive | outcome [10]: inactive | AC50 [11]: 0.216 µM (active) | outcome [12]: inactive | outcome [13]: inactive | outcome [14]: inactive

O=C(C(=O)c1ccccc1)c1ccccc1
outcome [18]: inactive

N#CCN(CC#N)CCN(CC#N)CC#N
outcome [19]: inactive

NC(N)=Nc1nc(CSCCC(N)=NS(N)(=O)=O)cs1
outcome [2]: inactive | outcome [3]: inactive | outcome [4]: inactive | outcome [5]: inactive | outcome [6]: inactive | outcome [7]: inactive | outcome [8]: inactive | outcome [9]: inactive | outcome [10]: inactive | outcome [11]: inactive | outcome [12]: inactive | outcome [13]: inactive | outcome [14]: inactive | outcome [15]: inactive | outcome [16]: inactive

Nc1ccc(S(=O)(=O)Nc2cnc3ccccc3n2)cc1
outcome [20]: inactive

O=C(CC(C(=O)OC1CCCCC1)S(=O)(=O)O)OC1CCCCC1 (centres undefined)
AC50 [20]: 8.32 µM (active)

CCO[Si](OCC)(OCC)c1ccccc1
outcome [19]: inactive

C[N+](C)(C)CC(=O)[O-]
outcome [19]: inactive

CC[N+](CC)(CC(=O)Nc1c(C)cccc1C)Cc1ccccc1
AC50 [18]: 7.02 µM (active)

CCOC(=O)c1ccccc1
outcome [17]: inactive | outcome [20]: inactive

CCCCCCCCCCCCCCCCCC[N+](C)(C)C
outcome [18]: inactive
